Test results: PubChem BioAssay (NCI)
About 79,000 compounds went through this panel and 15% of them were active in at least one assay; those are over-represented in the sample as a whole. Calls of active or inactive are those of the source. No stated cut-off is given here; in the data, active means growth inhibition above about 70%; inactive means the rest.

Experiments:
[1] = NCI Yeast Anticancer Drug Screen. Data for the rad50 strain (AID 155);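 further: 0% = growth of vehicle-only cultures of the same strain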; conditions: S. cerevisiae rad50 strain growth inhibition; at 50.0 µM; active compounds read high
Summary of the method: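 Vehicle-treated cultures provide the reference for the growth inhibition reported for compound-exposed, repair-deficient yeast.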

[2] = NCI Yeast Anticancer Drug Screen. Data for the mec2-1 strain (AID 157); conditions: S. cerevisiae mec2-1 strain, at 50.0 µM, active compounds read high
Summary of the method: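 Strain: mec2-1 (DNA repair/cell cycle alteration). Compound exposure, then growth measured; inhibition expressed relative to vehicle.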

[3] = NCI Yeast Anticancer Drug Screen. Data for the sgs1 mgt1 strain (AID 161);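 further: 0% = growth of cultures given vehicle only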; conditions: S. cerevisiae sgs1 mgt1 strain, at 50.0 µM, active compounds read high
Summary of the method: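 Inhibition of yeast growth, normalised to vehicle-treated controls, is reported for a strain bearing genetic alterations in DNA damage repair.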

[4] = NCI Yeast Anticancer Drug Screen. Data for the cln2 rad14 strain (AID 165);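 further: 0% = growth equal to vehicle treated cultures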; conditions: S. cerevisiae cln2 rad14 strain, at 50.0 µM, active compounds read high
Summary of the method: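 Compounds are applied to the cln2 rad14 yeast strain, and growth is then compared with that of vehicle-treated cultures to give inhibition.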

[5] = NCI Yeast Anticancer Drug Screen. Data for the bub3 strain (AID 167); conditions: S. cerevisiae bub3 mutant strain, at 50.0 µM, active compounds read high
Summary of the method: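 Mutant yeast screening strain plus compound; vehicle-treated cultures serve as the 0% inhibition reference.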

[6] = NCI Yeast Anticancer Drug Screen. Data for the mlh1 rad18 strain (AID 175); conditions: S. cerevisiae mlh1 rad18 strain growth inhibition; at 50.0 µM; active compounds read high
Summary of the method: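 Read-out is yeast growth inhibition, calculated against vehicle-only controls. The compound was applied to a strain engineered with DNA damage repair alterations.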

Measured: growth inhibition

CS(=O)(=O)c1ccc(/C=C2/C=Cc3ccccc32)cc1
inactive: [1] 19.1% | [2] 13.2% | [3] 6.35% | [4] 15.4% | [5] 30.2% | [6] 14.7%

OC1OCc2cc3ccccc3cc21 (stereo unspecified)
inactive: [1] 21.4% | [2] -0.95% | [3] -8.35% | [4] 3.6% | [5] -7.8% | [6] 3.65%

O=C(CC1C(=O)Nc2ccccc2S1=O)Nc1ccc(Cl)cc1 (stereo unspecified)
inactive: [1] 41.9% | [2] 38% | [3] 59.8% | [4] 18.4% | [5] 48% | [6] 56.3%

CSC(SC)=C1Sc2cccc(Cl)c2S1
inactive: [1] 1.65% | [2] 11.3% | [3] 29.2% | [4] -14.7% | [5] -15.1% | [6] -13.8%

O=C1c2ccccc2C(=O)c2c1cccc2S(=O)(=O)Nc1ccccc1
inactive: [1] -1.45% | [2] 8.85% | [3] 11.2% | [4] -30.1% | [5] 20.1% | [6] -3.6%

OCc1ccc2ccc3ccc(CO)nc3c2n1
inactive: [1] 14.4% | [2] 15.4% | [3] 5.6% | [4] -25.4% | [5] 15.4% | [6] 13.9%

COC(=O)C1(Cc2ccccc2)Cc2cc3c(cc2C1=O)CCC3 (stereo unspecified)
inactive: [1] 20.9% | [2] 3.75% | [3] 8.5% | [4] 2.2% | [5] 34.8% | [6] -7.65%

CNC(=O)c1n[nH]c(=S)[nH]c1=O
inactive: [1] -7.4% | [2] -4.9% | [3] 0.8% | [4] -52.8% | [5] -6.7% | [6] -7.5%

CCCCn1c2c(c3ccccc3c1=O)C(=O)c1ccccc1-2
inactive: [1] 12.1% | [2] -15.7% | [3] -4.8% | [4] 2.1% | [5] -18% | [6] -53%

COC(=O)/C(C#N)=C1\CCC(O)N1C (stereo unspecified)
inactive: [1] 11.9% | [2] -10.8% | [3] 5.8% | [4] 6.2% | [5] 3% | [6] 9.6%

O=C(O)c1cc(=O)c2cc3c(cc2o1)OCc1ccccc1-3
inactive: [1] 13.8% | [2] -6.15% | [3] 2.1% | [4] 19.4% | [5] -6.5% | [6] 3.55%

COc1ccc(/C(=N/NC(=O)NN)C(c2ccc(OC)cc2)C2(O)CNc3c(Cl)cc(Cl)cc32)cc1 (stereo unspecified)
inactive: [1] 1.75% | [2] 14.4% | [3] -9.15% | [4] -16.4% | [5] 16.4% | [6] 12.7%

CCN(CC)CCN(CC)CC(=O)Nc1ccccc1Cl
inactive: [1] -14.9% | [2] -29.9% | [3] -1.65% | [4] 4.35% | [5] -3.6% | [6] -14.2%

CC(=O)OC1CC2C(CCC3CC(C(C)=O)CCC32C)C2CCC(/C(C)=C/C=C(c3ccccc3)c3ccccc3)C12C (stereo unspecified)
inactive: [1] 19.6% | [2] 3.1% | [3] 7.35% | [4] -9.4% | [5] -3.05% | [6] 2.6%

N#Cc1[nH]c(=S)[nH]c1N
inactive: [1] 4.1% | [2] -7.85% | [3] 2.6% | [4] 6.05% | [5] 11.8% | [6] -40.8%

OCCCN1CCCCC1
inactive: [1] -2.7% | [2] -13.6% | [3] 1.05% | [4] 15.8% | [5] -1% | [6] 3.95%

CC(=O)c1cc(-c2ccccn2)c(=O)n2ccccc12
inactive: [1] 26.1% | [2] 15.5% | [3] -19.9% | [4] -0.3% | [5] 5.25% | [6] -4%

CC(=O)OCC(=O)C1(O)CCC2C3CCC4CC(=O)CCC4(C)C3C(=O)CC21C (stereo unspecified)
inactive: [1] -3.65% | [2] -5.65% | [3] -11.8% | [4] 20.2% | [5] 3.7% | [6] 9.4%

Nc1ccn(CCOC(=O)c2ccccc2)c(=O)n1
inactive: [1] -2% | [2] -28% | [3] -14.7% | [4] -6.05% | [5] 31.2% | [6] 15.5%

COC(=O)c1nc(N)nc(C(=O)OC)c1C(=O)c1ccc2ccccc2c1
inactive: [1] -4.75% | [2] -13% | [3] 10.8% | [4] -2.8% | [5] 3.9% | [6] 9.4%

CCn1c(=O)c(C(=O)O)c(Cl)c2cc3c(cc21)OCO3
inactive: [1] 10.3% | [2] 9% | [3] 17.5% | [4] 18.9% | [5] 6.15% | [6] 38.2%

COc1ccc(/C=C/c2c([N+](=O)[O-])c(=O)n(C)c(=O)n2C)cc1
inactive: [1] -14.7% | [2] 0.95% | [3] -3.1% | [4] 16.1% | [5] 2.65% | [6] -10.2%

CC(=O)Nc1ccc(O)c(CN2CCN(c3ccccc3)CC2)c1
inactive: [1] 33.1% | [2] 16% | [3] 17.6% | [4] 47.2% | [5] 12.1% | [6] 20.3%

N#CC(C#N)=CN1CCCCC1
inactive: [1] -16.2% | [2] -4.65% | [3] -12.1% | [4] 17.6% | [5] -6.35% | [6] -17.8%

Cc1ccc2c(O)c3c(cc2c1O)C(=O)c1ccccc1C3=O
inactive: [1] 30.2% | [2] 0.75% | [3] 20.4% | [4] 21.3% | [5] -0.85% | [6] 31.2%

O=C(Nc1ccc(C2=NCCN2)cc1)c1ccc(C(=O)Nc2ccc(C3=NCCN3)cc2)cc1
inactive: [1] -3.1% | [2] 7.45% | [3] 0.95% | [4] 2% | [5] 9.4% | [6] -19.6%

Cc1ccc2ccccc2c1CC(=O)NN
inactive: [1] 6.6% | [2] -26.8% | [3] -0.6% | [4] -25.2% | [5] 6.9% | [6] -8.95%

CCN(CC)CCNc1nc(N)c(C#N)c(C#N)c1C#N
inactive: [1] 5.8% | [2] -14.4% | [3] -4.55% | [4] 9% | [5] -8.3% | [6] 1.45%

CN(Cc1ccccc1)C(=O)/C=C/c1ccccc1
inactive: [1] 9.8% | [2] 22.1% | [3] 26.4% | [4] 2.85% | [5] 27.2% | [6] 14.8%

COc1cccc(C(=O)c2ccc(OC)cc2C(=O)O)c1
inactive: [1] 5.95% | [2] -10.2% | [3] -2.8% | [4] -31.9% | [5] 4.3% | [6] 0.85%

O=[N+]([O-])c1ccc(N=Cc2ccc(O)cc2)cc1
inactive: [1] -17.9% | [2] -19.2% | [3] -30.2% | [4] -27.3% | [5] -4.35% | [6] -67.2%

COc1ccc2[nH]c3c(C)c4c(c(C)c3c2c1)CN(C)CC4
inactive: [1] 3.7% | [2] 4.95% | [3] -17.2% | [4] -1.25% | [5] -7.6% | [6] -5.85%

C(=C/c1ccccc1)/C=N/N1CCN(/N=C/C=C/c2ccccc2)CC1
inactive: [1] -1.4% | [2] 20.6% | [3] 14.8% | [4] -7.1% | [5] 18.5% | [6] -7.05%

Cc1ccc(/C=C/C(=O)c2sc(C(N)=S)nc2C)cc1
inactive: [1] 35.9% | [2] 14.2% | [3] 8.15% | [4] 16.3% | [5] 11.2% | [6] 39%

CCCSc1ncnc2c1nc(C)n2CO
inactive: [1] -2.15% | [2] -2.55% | [3] -1.35% | [4] -14.1% | [5] 2.3% | [6] 0%

CCOC(CSc1cc(C)c2ccccc2n1)OCC
inactive: [1] 14.1% | [2] -0.05% | [3] -11.2% | [4] 3.35% | [5] 0.2% | [6] -15.2%

O=C(CBr)c1cc2ncccc2c2ccccc12
active: [4] 98.6% | [5] 99%
inactive: [1] 46.6% | [2] 51% | [3] 62.2% | [6] 68.9%

CC(=O)NCCc1ccc(OC(C)=O)c(OC(C)=O)c1
inactive: [1] 0.15% | [2] -10.6% | [3] 26.2% | [4] 6.45% | [5] 23.4% | [6] 16.1%

O=C(/C=C/c1ccccc1)NC(=S)Nc1ccc(F)c([N+](=O)[O-])c1
inactive: [1] 7.6% | [2] 6.05% | [3] 7.85% | [4] 12.7% | [5] 21.6% | [6] 12.2%

CCn1c2ccccc2c2c(-c3ccccc3)cc3c(c21)C(=O)N(c1ccccc1)C3=O
inactive: [1] -0.3% | [2] -8.95% | [3] 3.45% | [4] -54% | [5] -7.9% | [6] -9.9%

Cc1c(C(=O)O)c2ccccc2[nH]c1=O
inactive: [1] -2.85% | [2] -1.25% | [3] 2.85% | [4] -40% | [5] -13.2% | [6] 2.5%
